The source of these data is PubChem BioAssay (NCI).

Some test systems named below: NCI-H23 lung; NCI-H226 lung; HOP-62 NSCLC; NCI-H460 lung; HOP-92 NSCLC; NCI-H522 lung; A549/ATCC NSCLC; 786-0 renal; COLO 205 colon; DU-145 prostate; K-562 leukemia; MALME-3M melanoma; MDA-MB-231 breast; RXF 393 renal; SF-268 CNS; SF-295 CNS; SF-539 CNS; UACC-257 melanoma; M14 melanoma; NCI-H322M lung.
Assay in all cases: NCI-60 one-dose screen, 48 h (100 = growth as untreated, 0 = no growth, -100 = all killed)
Holding throughout (settings): 10 µM

About 83,000 compounds went through this panel and 20% of them were active in at least one assay; those are over-represented in the sample as a whole.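 Note: values are percent growth. 100 is the growth of untreated cells, values between 100 and 0 indicate rising inhibition; between -100 and 0 indicates cell death.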 Values without a mark were called inactive. The source made the active and inactive calls. How the source made its calls: active means growth percent below 10; inactive means the rest.

With `COc1cc(-c2nc3ccccc3o2)cc(CN2CCCCC2)c1O`, the growth with NCI-H23 lung is 22.1%; in the assay on NCI-H226 lung it was 78.8%; in the assay with HOP-62 NSCLC, 49.7%; with NCI-H460 lung it was 31.7%; in the assay with HOP-92 NSCLC, 103%; in the assay with NCI-H522 lung it was 65.9%. Besides, the growth with A549/ATCC NSCLC is 34%; in the assay with 786-0 renal it was 94.7%; with COLO 205 colon, 113%; with DU-145 prostate, 12.9%; with K-562 leukemia it was 32.7%; with MALME-3M melanoma it was 28.9%. Moreover, the growth with MDA-MB-231 breast is 70.9%; with RXF 393 renal it was 94.8%; in the assay with SF-268 CNS it was 68.2%; in the assay on SF-295 CNS, 32.5%; with SF-539 CNS, 83.5%; in the assay with UACC-257 melanoma it was 75.2%. Further, in the assay on M14 melanoma, the growth was 34.9%.

`O=C(NCCNC(=O)c1ccc(F)cc1)Nc1ccc(-n2cc(-c3ccncc3)c(-c3ccc(Cl)c(O)c3)n2)cc1`: the growth in the assay with NCI-H23 lung is 6.86% (active); in the assay with NCI-H226 lung, 24.2%; in the assay on HOP-62 NSCLC, 22.9%; with NCI-H460 lung, -0.482% (active); with HOP-92 NSCLC, -19% (active); in the assay with NCI-H522 lung, -29.2% (active). In addition, the growth was 12.4% in the assay on A549/ATCC NSCLC; -11.1% (active) in the assay on 786-0 renal; -80.8% (active) with COLO 205 colon; 2.26% (active) with DU-145 prostate; 6.23% (active) with K-562 leukemia; 3.35% (active) in the assay with MALME-3M melanoma. Also, the growth in the assay with MDA-MB-231 breast is -29.1% (active); with RXF 393 renal, 3.36% (active); in the assay with SF-268 CNS, 5.76% (active); in the assay on SF-295 CNS it was -59.1% (active); in the assay with SF-539 CNS, -37.7% (active); with UACC-257 melanoma it was 24.1%. In the assay on M14 melanoma, the growth was -44.4% (active).

Consider `COc1cc(OC)c2c(=O)c(O)c(-c3ccccc3)oc2c1`, for which the growth in the assay with NCI-H23 lung is 79.8%; in the assay with NCI-H226 lung, 69.3%; in the assay with HOP-62 NSCLC, 67.7%; with NCI-H460 lung it was 53.5%; in the assay on HOP-92 NSCLC it was 52%; in the assay on NCI-H522 lung, 72.5%. Also, the growth in the assay with A549/ATCC NSCLC was 77.3%; in the assay on 786-0 renal, 70.8%; in the assay on COLO 205 colon, 104%; in the assay on DU-145 prostate it was 70.7%; in the assay on K-562 leukemia, 70.6%; in the assay with MALME-3M melanoma it was 101%. In addition, the growth is 67.9% in the assay on MDA-MB-231 breast; 67.6% with RXF 393 renal; 66.4% in the assay with SF-268 CNS; 98.3% with SF-295 CNS; 79.7% in the assay with SF-539 CNS; 84.2% in the assay on UACC-257 melanoma. For the same compound, in the assay on M14 melanoma, the growth is 73.2%.

`CN(C)CCOc1cccc(NC2=C(Cl)C(=O)C(Nc3cccc(OCCN(C)C)c3)=C(Cl)C2=O)c1`: the growth in the assay on NCI-H23 lung was -59.5% (active); in the assay on NCI-H226 lung it was -74.6% (active); in the assay with HOP-62 NSCLC, -82.9% (active); in the assay on NCI-H460 lung, 55.4%; with HOP-92 NSCLC, -70.1% (active); in the assay with NCI-H522 lung, -91.3% (active). Further, the growth in the assay on A549/ATCC NSCLC was 57.9%; in the assay with 786-0 renal, -86.4% (active); in the assay with COLO 205 colon, -82.9% (active); in the assay on DU-145 prostate, -100% (active); in the assay on K-562 leukemia, -30.7% (active); in the assay with MALME-3M melanoma it was -74.8% (active). Besides, the growth in the assay with MDA-MB-231 breast is -75.2% (active); in the assay on RXF 393 renal, -76.5% (active); in the assay with SF-268 CNS, -50% (active); with SF-295 CNS, 66.5%; in the assay on SF-539 CNS, -86.4% (active); in the assay with UACC-257 melanoma, -97.3% (active). Further, in the assay on M14 melanoma, the growth is -74% (active).

Consider `CNS(=O)(=O)Oc1ccc(-c2ccc3occc3c2)cc1`, for which the growth is 95.1% with NCI-H23 lung; 93.8% in the assay with NCI-H226 lung; 102% in the assay on HOP-62 NSCLC; 104% with NCI-H460 lung; 91.8% in the assay with HOP-92 NSCLC; 84% with NCI-H522 lung. Also, the growth was 93.3% with A549/ATCC NSCLC; 99.1% in the assay on 786-0 renal; 111% in the assay on COLO 205 colon; 109% with DU-145 prostate; 89.1% in the assay with K-562 leukemia; 116% in the assay on MALME-3M melanoma. Also, the growth in the assay on MDA-MB-231 breast is 100%; in the assay on RXF 393 renal it was 122%; in the assay with SF-268 CNS it was 102%; in the assay with SF-295 CNS, 92.9%; with SF-539 CNS, 98.1%; in the assay on UACC-257 melanoma, 107%. Besides, in the assay with M14 melanoma, the growth is 113%.

With `Nc1nccc(OCCO)n1`, the growth with NCI-H23 lung was 99.8%; with NCI-H226 lung it was 96.1%; in the assay with HOP-62 NSCLC, 94%; in the assay on NCI-H460 lung, 108%; in the assay with HOP-92 NSCLC, 113%; in the assay with NCI-H522 lung, 90.7%. Besides, the growth in the assay with A549/ATCC NSCLC is 97.4%; with 786-0 renal, 102%; in the assay with COLO 205 colon, 110%; with DU-145 prostate, 104%; with K-562 leukemia it was 99.3%; in the assay with MALME-3M melanoma it was 108%. For the same compound, the growth was 108% in the assay with MDA-MB-231 breast; 117% with RXF 393 renal; 101% in the assay on SF-268 CNS; 97.5% in the assay on SF-295 CNS; 101% in the assay with SF-539 CNS; 97.6% in the assay with UACC-257 melanoma. For the same compound, the growth in the assay with M14 melanoma was 102%.

Turning to `CCC(CC)n1c(C)cc(=O)n1C(CC)CC`, the growth is 101% in the assay on NCI-H23 lung; 99.1% in the assay on NCI-H226 lung; 96.1% in the assay on HOP-62 NSCLC; 103% in the assay with NCI-H460 lung; 99.9% in the assay on HOP-92 NSCLC; 106% in the assay on NCI-H522 lung. The growth is 101% with A549/ATCC NSCLC; 105% in the assay on 786-0 renal; 115% in the assay on COLO 205 colon; 113% in the assay on DU-145 prostate; 105% in the assay with K-562 leukemia; 142% with MALME-3M melanoma. Also, the growth was 109% in the assay with MDA-MB-231 breast; 111% in the assay on RXF 393 renal; 100% with SF-268 CNS; 100% in the assay on SF-295 CNS; 96.7% in the assay on SF-539 CNS; 106% in the assay with UACC-257 melanoma. Besides, in the assay on M14 melanoma, the growth was 110%.

For the compound `NC(N)=N/N=C(\c1ccccc1)C(O)c1ccccc1` (stereo not given), the growth with NCI-H23 lung is 101%; in the assay with NCI-H226 lung it was 96.1%; in the assay with NCI-H322M lung it was 101%; in the assay on HOP-92 NSCLC, 95%; in the assay with NCI-H522 lung it was 82.5%; in the assay on A549/ATCC NSCLC it was 102%. Besides, the growth with 786-0 renal is 98.3%; in the assay with COLO 205 colon it was 101%; in the assay on DU-145 prostate, 112%; in the assay on K-562 leukemia, 90.7%; in the assay on MALME-3M melanoma it was 96.2%; in the assay with MDA-MB-231 breast, 100%. In addition, the growth with RXF 393 renal is 98.8%; in the assay on SF-295 CNS, 102%; with SF-539 CNS, 111%; in the assay with UACC-257 melanoma it was 101%; with M14 melanoma it was 97.3%.
